PINK1 expr mod: PINK1 expression modulation | 0.2% of 410,000 active | PINK1 immunofluorescence, high-content cytometry, 24 h | Potency, µM (doses to about 76.6 µM), without a hit: at the highest dose activation (PINK1 increase), most hits filed as activators; active = well fitted activation curve with a large enough effect; inconclusive = small, poorly fitted or top-dose-only effect; cell line not stated here; also: % of control where 0% means no effect; nearly all actives have a fitted effect of over 65% in size
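PINK1 protein level read as immunofluorescence by microplate cytometer in a fixed, stained stable cell line after 24 h exposure to five compound concentrations, with CCCP as control.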
MCF10A rereplic: DNA re-replication induction in MCF 10a cells | MCF 10A DNA re-replication, Hoechst nuclear intensity, 48 h | Potency, µM (titrated, usually from 46.1 µM), inactives show at the top dose activity, positive = re-replication, usual class: activators | 2.9% of 350,000 active | AID 624296; also: % of control where 0% means no effect; nearly all actives have a fitted effect of over 50% in size
KB-3-1 cytotox: kills parental KB-3-1 adenocarcinoma cells; KB-3-1 viability, CellTiter-Glo ATP luminescence, 72 h; Potency, µM (highest dose often 46.1 µM), hits mostly cytotoxic; 1.4% of 400,000 active; also: % is scaled to controls: 0 for no effect and ±100 for the full control effect; nearly all actives have a fitted effect of over 60% in size
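Parental KB-3-1 viability, qHTS format: 72 h compound exposure, 37 °C; CellTiter-Glo; media-only wells and DMSO plates as controls; concentration-effect fits on corrected data.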
KB-V1 MDR tox: KB-V1 MDR subline cytotoxicity; Potency, µM (top dose mostly 46.1 µM), most hits filed as cytotoxic; KB-V1 MDR cells viability, CellTiter-Glo, 72 h; 3.4% of 400,000 active; also: % is scaled to controls: 0 for no effect and ±100 for the full control effect; nearly all actives have a fitted effect of over 60% in size
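Cytotoxicity via CellTiter-Glo luminescence after 72 h compound exposure at 37 degrees C. Cells: drug-selected KB-V1 line, DMEM phenol-red free plus 10% FBS. Compounds tested at multiple concentrations; normalized data fitted to concentration-effect curves.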
SW480 rerep: inducers of DNA re-replication in SW480 colon cancer cells; SW480 DNA re-replication, Hoechst DNA content imaging, 48 h; Potency, µM (highest dose often 46.1 µM), without a hit: at the top dose re-replication activation, hits mostly activators; 1.8% of 340,000 active; AID 624297; also: % of control where 0% means no effect; nearly all actives have a fitted effect of over 55% in size
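SW480 cells exposed to compounds for 48 hr at 37 C, 5% CO2, then Hoechst-stained 40 min. Nuclear DNA content imaged by fluorescence scanning (405 nm excitation, 500-530 nm emission); re-replication scored as increased high-intensity nuclei.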
* marks the source's active call; other numbers are inactive results; [ ] = dose if it differs, or a comment. Sampled rows, rich in hits. Any-hit rate of the full collection: about 6.7%. Unless noted, calls follow the shape of the dose curve; as a rule, active = well fitted curve in the direction sought with a large enough effect; inconclusive = small, poorly fitted or top-dose-only effect, or another doubt; inactive = no such curve, though single readings can be large; an effect the other way counts as inactive or inconclusive. Potency is read from the fitted curve at half-maximal effect.

`Cn1cccc1-c1nc2ccccc2n1Cc1ccccc1` gave PINK1 expr mod -1%, MCF10A rereplic 11µM*, KB-3-1 cytotox inactive, KB-V1 MDR tox inconclusive and SW480 rerep 6%.
For C=CCSc1cc(C)nc2c(-c3ccccc3)c(C)nn12 the results were PINK1 expr mod 2%, MCF10A rereplic inconclusive, KB-3-1 cytotox inconclusive, KB-V1 MDR tox 7.3µM* and SW480 rerep inconclusive.
For COc1ccc(S(=O)(=O)N2CCN(c3ccccc3)CC2)cc1OC the results were PINK1 expr mod 3%, MCF10A rereplic -15%, KB-3-1 cytotox inactive, KB-V1 MDR tox inactive and SW480 rerep inconclusive.
Screening COc1ccc(C(=O)C[n+]2cccc3cc(OC)ccc32)cc1 returned PINK1 expr mod 0%, MCF10A rereplic -3%, KB-3-1 cytotox 16µM*, KB-V1 MDR tox inactive and SW480 rerep -1%.
For CCN(CCn1cccn1)Cc1nc(-c2ccccc2)no1 the results were PINK1 expr mod 0%, MCF10A rereplic -1%, KB-3-1 cytotox inactive, KB-V1 MDR tox 23µM* and SW480 rerep -2%.
`Cc1c(C#N)c(NC(=O)CCl)n(Cc2ccc(F)cc2)c1C` gave PINK1 expr mod -1%, MCF10A rereplic inconclusive, KB-3-1 cytotox inconclusive, KB-V1 MDR tox inactive and SW480 rerep inconclusive.
For COc1cccc(-c2cnc3c(NC(C)=O)cc(-c4ccc(C(=O)N5CCOCC5)cc4)cn23)c1 the results were PINK1 expr mod 8%, KB-3-1 cytotox inactive and KB-V1 MDR tox inactive.
Screening CC(=O)NC(C(=O)c1ccccc1)C(=O)c1ccccc1 returned PINK1 expr mod -1%, MCF10A rereplic -73%, KB-3-1 cytotox inactive, KB-V1 MDR tox inactive and SW480 rerep 0.52µM*.
`CCOC1=C2[C@@H](CN(S(=O)(=O)c3ccc(C)cc3)[C@H]2c2cccc3ccccc23)[C@H]2C(=O)N(CC)C(=O)[C@H]2C1` gave PINK1 expr mod 2%, KB-3-1 cytotox inactive and KB-V1 MDR tox inactive.
`Cc1[nH]c2ccccc2c1/C=N/NC(=O)c1cc(-c2ccccc2)n[nH]1` gave PINK1 expr mod 0%, MCF10A rereplic 0%, KB-3-1 cytotox inactive, KB-V1 MDR tox inactive and SW480 rerep -19%.
`CCN=C(NS(=O)(=O)c1ccc(Br)cc1)c1ccc(Cl)cc1` gave PINK1 expr mod 4%, MCF10A rereplic 1.8µM*, KB-3-1 cytotox inactive, KB-V1 MDR tox inconclusive and SW480 rerep -73%.
Screening O=C(c1cc2nc(-c3ccc(F)cc3)cc(C(F)(F)F)n2n1)N1CCCCC1c1cccnc1 (stereo not drawn) returned PINK1 expr mod 10%, MCF10A rereplic inconclusive, KB-3-1 cytotox 3.3µM*, KB-V1 MDR tox inconclusive and SW480 rerep inconclusive.
`COc1cc(OC)c(NC(=O)Cn2c(SCc3ccccc3F)nc3cccnc32)cc1Cl` gave PINK1 expr mod 1%.
Screening C[C@@H]1CN([C@H](C)CO)C(=O)CCCn2cc(nn2)CO[C@H]1CN(C)C(=O)Nc1ccccc1C(F)(F)F returned PINK1 expr mod 1%, KB-3-1 cytotox inactive and KB-V1 MDR tox inactive.
For C[C@H]1COc2cccc(N(C)CCO)c2S(=O)(=O)N1 the results were PINK1 expr mod -1%, KB-3-1 cytotox inactive and KB-V1 MDR tox inactive.
Screening CCc1ccc(N2CC(C(=O)OCC(=O)N(CC)c3c(N)n(Cc4ccccc4)c(=O)[nH]c3=O)CC2=O)cc1 (stereo not drawn) returned PINK1 expr mod 2%, MCF10A rereplic -6%, KB-3-1 cytotox inactive, KB-V1 MDR tox inactive and SW480 rerep -9%.
For COCC(=O)Nc1cc(C(=O)N2CCc3c([nH]c4ccccc34)C2)cc2nc(-c3ccccc3)n(C)c12 the results were PINK1 expr mod 1%.
CCCCCCN1C=C/C(=C\C=C(C#N)C#N)c2ccccc21 was read as PINK1 expr mod -1%, MCF10A rereplic -3%, KB-3-1 cytotox 16µM*, KB-V1 MDR tox inconclusive and SW480 rerep -7%.
For CS(=O)(=O)c1ccc(Cl)c(NC(=O)CCN2C(=O)C3CC=CCC3C2=O)c1 (stereo not drawn) the results were PINK1 expr mod -1%, MCF10A rereplic 4%, KB-3-1 cytotox inactive, KB-V1 MDR tox inactive and SW480 rerep -30%.
For Cc1ccc(C(=O)NC(=S)Nc2ccc(N3CCOCC3)cc2)cc1C the results were PINK1 expr mod 1%, MCF10A rereplic 14%, KB-3-1 cytotox inactive, KB-V1 MDR tox inconclusive and SW480 rerep -30%.
For CC1(C)Cc2c(c(N3CCOCC3)nc3snc(N)c23)CO1 the results were PINK1 expr mod -2%, MCF10A rereplic 10µM*, KB-3-1 cytotox 20µM*, KB-V1 MDR tox inactive and SW480 rerep -6%.
Screening CC(C)[C@H](NC(=O)c1ccccc1)C(=O)OCC(=O)Nc1sccc1C(N)=O returned PINK1 expr mod 3%, MCF10A rereplic -10%, KB-3-1 cytotox inactive, KB-V1 MDR tox inactive and SW480 rerep 3%.
`CC(C)C[C@@H](COCc1cccc(C(F)(F)F)c1)N1CCN(C(=O)c2ccc(C(F)(F)F)cc2)CCC1=O` gave PINK1 expr mod 1%, KB-3-1 cytotox inconclusive and KB-V1 MDR tox 18µM*.
For Cc1cccc(C(=O)Nc2sc(C)c(-c3ccccc3)c2C#N)c1 the results were PINK1 expr mod 2%, MCF10A rereplic 9.2µM*, KB-3-1 cytotox inactive, KB-V1 MDR tox inconclusive and SW480 rerep -4%.
Screening CCN(CC)c1cc2c(c3c1ccn3C)C1CCC2C1 (stereo not drawn) returned PINK1 expr mod 10%, KB-3-1 cytotox inactive and KB-V1 MDR tox inactive.
For CCC(Sc1nc2ccccc2s1)C(=O)Nc1nnc(C)s1 (stereo not drawn) the results were PINK1 expr mod 0%[38.3 µM], MCF10A rereplic inconclusive, KB-3-1 cytotox inactive, KB-V1 MDR tox 16µM* and SW480 rerep -1%.
For CCOc1ccc(NC(=O)c2cc(S(=O)(=O)N3CCC(C)CC3)cn2C)cc1 the results were PINK1 expr mod 6%, KB-3-1 cytotox inactive and KB-V1 MDR tox inactive.
`O=C(Nc1cc(=O)[nH]c(=O)[nH]1)c1cc(Cl)ccc1Cl` gave PINK1 expr mod 3%, MCF10A rereplic inconclusive, KB-3-1 cytotox 4.1µM*, KB-V1 MDR tox inconclusive and SW480 rerep 21µM*.
`COc1ccc(Cc2c(-c3ccc(C#N)cc3)nc3c(Cl)cc(C(F)(F)F)cn23)c(C)c1` gave PINK1 expr mod 2%, KB-3-1 cytotox inactive and KB-V1 MDR tox inactive.
`O=S(=O)(O)c1cccc2cccnc12` gave PINK1 expr mod 0%.
For O=C1Nc2ccc(S(=O)(=O)N3CCCCCC3)c3cccc1c23 the results were PINK1 expr mod 4%, MCF10A rereplic 21µM*, KB-3-1 cytotox inactive, KB-V1 MDR tox inactive and SW480 rerep 0%.
`CCOC(=O)c1ccc(NC(=O)NCCN2CCCCC2)cc1` gave PINK1 expr mod 3%[38.3 µM], MCF10A rereplic inconclusive, KB-3-1 cytotox 16µM*, KB-V1 MDR tox inactive and SW480 rerep -4%.

Screens deposited in PubChem BioAssay by National Center for Advancing Translational Sciences (NCATS).
